# Source: ChEMBL document CHEMBL3988442, “University of Dundee, Small-Polar-MMV Screening Library” (2021)
# About 13,000 (27%) of roughly 48,000 compounds showed an effect of 50% or more. This is one part of the list.
# System: Wolbachia pipientis
# Test: Anti-Wolbachia Cell-Based Screen
# Assay type: functional
# Parameters: scale not given: in the data most compounds retested in dose-response had high values
# Conditions: 5 µM
row,Structure (SMILES),Percent Effect
1,CCc1cccc(OCCn2cccc(C#N)c2=O)c1,-12.24%
2,CNc1ncc(CN(C)Cc2cc(O)c3cc(C)cc(C)c3n2)cn1,2.553%
3,COc1c(CNC(C)C(=O)NC2CCCC2)c(C(C)C)nn1C (stereo not given),-36.61%
4,Cc1nc(N(C)C2CCCCC2)ncc1C(C)NC(=O)c1cscn1 (stereo not given),-3.92%
5,Cc1ccc(CS(=O)(=O)NCc2ccco2)cc1,3.7%
6,CN(Cc1nc(Cc2ccccc2F)no1)CC1Cc2ccccc2O1 (stereo not given),1.647%
7,Cc1noc(CNC(=O)NCCOc2ccc(Cl)cc2)n1,-1.273%
8,Cc1ccc(C(=O)N2CCC3(CC2)CC(c2ccccc2)C(=O)N3)cn1.O=C(O)C(F)(F)F (stereo not given),-11.02%
9,Cn1cc(Br)cc(NC(=O)Cc2cccs2)c1=O,-8.828%
10,Cc1ccc2cc(C(=O)N3CCN(C(=O)N(C)C)CC3)ccc2n1,1.001%
11,CC(=O)Nc1ccc(C(=O)Nc2cnc3n2CCCC3)cc1C,7.352%
12,CCN1CCO[C@@H]2CN(C(=O)c3ccc4[nH]ccc4c3)CC[C@@H]2C1.O=C(O)C(F)(F)F,-16%
13,CCN(CC)c1ccc(CNC(=O)c2ccc(=O)[nH]n2)cn1,-14.62%
14,O=C(O)C(F)(F)F.c1cnc(NCc2nnn3c2CN(CC2CC2)CCC3)nc1,97.82%
15,COc1ccc(CN2C[C@H](OCC3CCOCC3)[C@H]3COC[C@H]32)cc1.O=C(O)C(F)(F)F,2.727%
16,Cc1nnc(NC(=O)CN2CCc3nn(C)c(=O)cc3C2)s1,86.83%
17,CN(CC(=O)NCC(=O)Nc1ccc(F)cc1)Cc1cccs1,82.61%
18,CC(C)(CNC(=O)c1ccco1)NC(=O)OC(C)(C)C,-7.413%
19,CN(C)CCNC(=O)c1ccccc1NC(=O)c1cc(Cl)ccc1Cl,115.7%
20,Cc1cc(N2CCCC(O)(CN(C)C)CC2)nc(-c2ccccc2)n1 (stereo not given),2.269%
21,c1ccc(Cn2cccn2)c(CN2CCC3(CCCNC3)C2)c1 (stereo not given),-20.95%
22,Cc1cnc(NC(=O)N2CCCC2)s1,11.08%
23,O=C(c1ccnc(C2CCNCC2)c1)N1CCCC(CO)C1 (stereo not given),100.1%
24,CC(C)n1nc(CNc2ncccn2)c2c1CN(C)CC2.O=C(O)C(F)(F)F.O=C(O)C(F)(F)F.O=C(O)C(F)(F)F,-10.41%
25,Cc1c(C(=O)N2CCC3(CCC(=O)N(CCN(C)C)C3)CC2)ccn1C,2.177%
26,CCCn1ncc(C(=O)NCCc2[nH]nc3c2CCCC3)c1C,17.81%
27,CC(C)c1noc(C(C)N2CCN(CCc3ccncc3)CC2)n1 (stereo not given),-3.07%
28,COCc1cccc(S(=O)(=O)NCc2cnn(C)c2C)c1,10.62%
29,COCCN(Cc1c(C)nn(C)c1C)C(=O)C1COc2ccccc2C1 (stereo not given),-13.07%
30,CCCn1cc(C(=O)N2CCCC2(C)c2nc(C)cc(N)n2)cn1 (stereo not given),145.7%
